{"source": "the supplement of paper PMC4022240", "assay_in_all_cases": "peptide microarray binding signal (635 nm), min-max normalized on array (fraction of array maximum); higher = stronger binding", "key": {"[1]": {"target": "T1, HaloTag-ATRX ADD domain (163-292)", "T1 chain": "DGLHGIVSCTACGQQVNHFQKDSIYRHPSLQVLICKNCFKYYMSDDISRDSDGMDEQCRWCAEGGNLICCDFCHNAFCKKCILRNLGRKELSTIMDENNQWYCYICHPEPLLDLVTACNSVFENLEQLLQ", "how_it_was_run": "(§1)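 Binding signal is the mean intensity of triplicate spots, min-max scaled within each library. Histone 13-mer peptide–cellulose conjugates were spotted in triplicate on nitrocellulose with a Cy3 tracer and blocked overnight at 4°C. Probing lasted 1 h at 4°C, either with biotin-labelled HaloTag reader fusions (10 nM to 1 μM) and streptavidin-Alexa Fluor 647 or with rabbit histone antibodies (1:10,000 to 1:2,000) and anti-rabbit Alexa 647. An Axon GenePix 4000B read signal at 635 nm and misprints at 532 nm.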"}, "[2]": {"target": "HaloTag-ING2 PHD (mouse Ing2 200-280)", "how_it_was_run": "as §1"}, "[3]": {"target": "anti-H3K4me3 antibody ab8580", "how_it_was_run": "as §1"}, "[4]": {"target": "anti-H3K9me3 antibody ab8898", "how_it_was_run": "as §1"}, "[5]": {"conditions": "peptide region: H3 112-124, peptide modifications: H3K115me1 H3K122me3, binder concentration: 1:2,000 dilution"}, "[6]": {"conditions": "peptide region: H3 112-124, peptide modifications: H3K115me1 H3K122me3, binder concentration: 1:10,000 dilution"}, "[7]": {"conditions": "peptide region: H3 112-124, peptide modifications: H3K115me1 H3K122ac, binder concentration: 1:2,000 dilution"}, "[8]": {"conditions": "peptide region: H3 112-124, peptide modifications: H3K115me1 H3K122ac, binder concentration: 1:10,000 dilution"}, "[9]": {"conditions": "peptide region: H3 112-124, peptide modifications: H3K115me1 H3R116me1, binder concentration: 1:2,000 dilution"}, "[10]": {"conditions": "peptide region: H3 112-124, peptide modifications: H3K115me1 H3R116me1, binder concentration: 1:10,000 dilution"}, "[11]": {"conditions": "peptide region: H3 112-124, peptide modifications: H3K115ac, binder concentration: 1:2,000 dilution"}, "[12]": {"conditions": "peptide region: H3 112-124, peptide modifications: H3K115ac, binder concentration: 1:10,000 dilution"}, "[13]": {"conditions": "peptide region: H3 73-85, peptide modifications: H3K79me3 H3T80ph, binder concentration: 1:2,000 dilution"}, "[14]": {"conditions": "peptide region: H3 73-85, peptide modifications: H3K79me3 H3T80ph, binder concentration: 1:10,000 dilution"}}, "note": "± gives the standard deviation.", "data": [{"binder": "IHAKRVTIMPKDI", "note": "[H3 112-124 I H A Kme R V T I M P Kme3 D I]", "values": [{"measurement": "peptide microarray binding signal", "setting": "[1]; peptide region: H3 112-124, peptide modifications: H3K115me1 H3K122me3, binder concentration: 50 nM", "result": "0.00583 ± 0.00011"}, {"measurement": "peptide microarray binding signal", "setting": "[1]; peptide region: H3 112-124, peptide modifications: H3K115me1 H3K122me3, binder concentration: 500 nM", "result": "0.0149 ± 0.00053"}, {"measurement": "peptide microarray binding signal", "setting": "[2]; peptide region: H3 112-124, peptide modifications: H3K115me1 H3K122me3, binder concentration: 10 nM", "result": "0.0251 ± 0.0019"}, {"measurement": "peptide microarray binding signal", "setting": "[2]; peptide region: H3 112-124, peptide modifications: H3K115me1 H3K122me3, binder concentration: 100 nM", "result": "0.0482 ± 0.004"}, {"measurement": "peptide microarray binding signal", "setting": "[3]; [5]", "result": "0.00627 ± 0.0014"}, {"measurement": "peptide microarray binding signal", "setting": "[3]; [6]", "result": "0.00548 ± 0.00038"}, {"measurement": "peptide microarray binding signal", "setting": "[4]; [5]", "result": "0.0268 ± 0.0058"}, {"measurement": "peptide microarray binding signal", "setting": "[4]; [6]", "result": "0.0121 ± 0.00038"}]}, {"binder": "IHAKRVTIMPKDI", "note": "[H3 112-124 I H A Kme R V T I M P Kac D I]", "values": [{"measurement": "peptide microarray binding signal", "setting": "[1]; peptide region: H3 112-124, peptide modifications: H3K115me1 H3K122ac, binder concentration: 50 nM", "result": "0.00345 ± 6.5e-05"}, {"measurement": "peptide microarray binding signal", "setting": "[1]; peptide region: H3 112-124, peptide modifications: H3K115me1 H3K122ac, binder concentration: 500 nM", "result": "0.0061 ± 0.00013"}, {"measurement": "peptide microarray binding signal", "setting": "[2]; peptide region: H3 112-124, peptide modifications: H3K115me1 H3K122ac, binder concentration: 10 nM", "result": "0.00746 ± 0.00035"}, {"measurement": "peptide microarray binding signal", "setting": "[2]; peptide region: H3 112-124, peptide modifications: H3K115me1 H3K122ac, binder concentration: 100 nM", "result": "0.0111 ± 0.00029"}, {"measurement": "peptide microarray binding signal", "setting": "[3]; [7]", "result": "0.00249 ± 0.0011"}, {"measurement": "peptide microarray binding signal", "setting": "[3]; [8]", "result": "0.001484 ± 1.4e-05"}, {"measurement": "peptide microarray binding signal", "setting": "[4]; [7]", "result": "0.000997 ± 1.4e-05"}, {"measurement": "peptide microarray binding signal", "setting": "[4]; [8]", "result": "0.00104 ± 2.8e-05"}]}, {"binder": "IHAKRVTIMPKDI", "note": "[H3 112-124 I H A Kme Rme V T I M P K D I]", "values": [{"measurement": "peptide microarray binding signal", "setting": "[1]; peptide region: H3 112-124, peptide modifications: H3K115me1 H3R116me1, binder concentration: 50 nM", "result": "0.0108 ± 0.00023"}, {"measurement": "peptide microarray binding signal", "setting": "[1]; peptide region: H3 112-124, peptide modifications: H3K115me1 H3R116me1, binder concentration: 500 nM", "result": "0.0356 ± 0.0019"}, {"measurement": "peptide microarray binding signal", "setting": "[2]; peptide region: H3 112-124, peptide modifications: H3K115me1 H3R116me1, binder concentration: 10 nM", "result": "0.0466 ± 0.0022"}, {"measurement": "peptide microarray binding signal", "setting": "[2]; peptide region: H3 112-124, peptide modifications: H3K115me1 H3R116me1, binder concentration: 100 nM", "result": "0.0304 ± 0.0046"}, {"measurement": "peptide microarray binding signal", "setting": "[3]; [9]", "result": "0.00891 ± 0.0021"}, {"measurement": "peptide microarray binding signal", "setting": "[3]; [10]", "result": "0.00593 ± 0.0011"}, {"measurement": "peptide microarray binding signal", "setting": "[4]; [9]", "result": "0.00746 ± 0.0012"}, {"measurement": "peptide microarray binding signal", "setting": "[4]; [10]", "result": "0.00646 ± 0.00037"}]}, {"binder": "IHAKRVTIMPKDI", "note": "[H3 112-124 I H A Kac R V T I M P K D I]", "values": [{"measurement": "peptide microarray binding signal", "setting": "[1]; peptide region: H3 112-124, peptide modifications: H3K115ac, binder concentration: 50 nM", "result": "0.0131 ± 0.00019"}, {"measurement": "peptide microarray binding signal", "setting": "[1]; peptide region: H3 112-124, peptide modifications: H3K115ac, binder concentration: 500 nM", "result": "0.0422 ± 0.0053"}, {"measurement": "peptide microarray binding signal", "setting": "[2]; peptide region: H3 112-124, peptide modifications: H3K115ac, binder concentration: 10 nM", "result": "0.0158 ± 0.0028"}, {"measurement": "peptide microarray binding signal", "setting": "[2]; peptide region: H3 112-124, peptide modifications: H3K115ac, binder concentration: 100 nM", "result": "0.0152 ± 0.00051"}, {"measurement": "peptide microarray binding signal", "setting": "[3]; [11]", "result": "0.00323 ± 0.00038"}, {"measurement": "peptide microarray binding signal", "setting": "[3]; [12]", "result": "0.00228 ± 0.00013"}, {"measurement": "peptide microarray binding signal", "setting": "[4]; [11]", "result": "0.00832 ± 0.00014"}, {"measurement": "peptide microarray binding signal", "setting": "[4]; [12]", "result": "0.00329 ± 0.00029"}]}, {"binder": "EIAQDFKTDLRFQ", "note": "[H3 73-85 E I A Q D F Kme3 Tph D L R F Q]", "values": [{"measurement": "peptide microarray binding signal", "setting": "[1]; peptide region: H3 73-85, peptide modifications: H3K79me3 H3T80ph, binder concentration: 50 nM", "result": "0.001066 ± 5.3e-06"}, {"measurement": "peptide microarray binding signal", "setting": "[1]; peptide region: H3 73-85, peptide modifications: H3K79me3 H3T80ph, binder concentration: 500 nM", "result": "0.0021 ± 0.00018"}, {"measurement": "peptide microarray binding signal", "setting": "[2]; peptide region: H3 73-85, peptide modifications: H3K79me3 H3T80ph, binder concentration: 10 nM", "result": "0.00221 ± 6.6e-05"}, {"measurement": "peptide microarray binding signal", "setting": "[2]; peptide region: H3 73-85, peptide modifications: H3K79me3 H3T80ph, binder concentration: 100 nM", "result": "0.00333 ± 0.0011"}, {"measurement": "peptide microarray binding signal", "setting": "[3]; [13]", "result": "0.000887 ± 9.8e-05"}, {"measurement": "peptide microarray binding signal", "setting": "[3]; [14]", "result": "0.00183 ± 0.00035"}, {"measurement": "peptide microarray binding signal", "setting": "[4]; [13]", "result": "0.0135 ± 0.0079"}, {"measurement": "peptide microarray binding signal", "setting": "[4]; [14]", "result": "0.00577 ± 0.0016"}]}]}
